From PubChem BioAssay
Active and inactive are the calls of the source. Unless noted, how the calls were made is not given here.

Columns and labels:
[1] = anti-His antibody binders, primary screen, artefact control for SMM control protein annotation, biochemical, small-molecule microarray, 635 nm fluorescence (AID 1128); details: anti-His Alexa647 antibody binding, higher = more signal;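 further: score merges feature fluorescence with signal-to-noise for each printed compound spot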
[2] = test system: Human papillomavirus type 1a E7 protein (residues 1-88); assay: HPV1a E7 small-molecule binders, primary screen, biochemical, small-molecule microarray, residues 1-88, 635 nm (AID 1129); details: small-molecule microarray binding, fluorescence 635 nm; higher = more signal
[3] = molecular target: Focal adhesion kinase 1 (Homo sapiens) (UniProt Q05397); assay: small-molecule microarray binders of FAK, primary screen, biochemical, 635/667 nm fluorescence, BSA, DTT (AID 1130); details: PTK2 binding, 635 nm fluorescence, higher = more signal;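 further: composite of spot emission at 667 nm and signal to noise over triplicate slides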
Focal adhesion kinase 1 (Homo sapiens), sequence (Q05397 whole entry, looked up): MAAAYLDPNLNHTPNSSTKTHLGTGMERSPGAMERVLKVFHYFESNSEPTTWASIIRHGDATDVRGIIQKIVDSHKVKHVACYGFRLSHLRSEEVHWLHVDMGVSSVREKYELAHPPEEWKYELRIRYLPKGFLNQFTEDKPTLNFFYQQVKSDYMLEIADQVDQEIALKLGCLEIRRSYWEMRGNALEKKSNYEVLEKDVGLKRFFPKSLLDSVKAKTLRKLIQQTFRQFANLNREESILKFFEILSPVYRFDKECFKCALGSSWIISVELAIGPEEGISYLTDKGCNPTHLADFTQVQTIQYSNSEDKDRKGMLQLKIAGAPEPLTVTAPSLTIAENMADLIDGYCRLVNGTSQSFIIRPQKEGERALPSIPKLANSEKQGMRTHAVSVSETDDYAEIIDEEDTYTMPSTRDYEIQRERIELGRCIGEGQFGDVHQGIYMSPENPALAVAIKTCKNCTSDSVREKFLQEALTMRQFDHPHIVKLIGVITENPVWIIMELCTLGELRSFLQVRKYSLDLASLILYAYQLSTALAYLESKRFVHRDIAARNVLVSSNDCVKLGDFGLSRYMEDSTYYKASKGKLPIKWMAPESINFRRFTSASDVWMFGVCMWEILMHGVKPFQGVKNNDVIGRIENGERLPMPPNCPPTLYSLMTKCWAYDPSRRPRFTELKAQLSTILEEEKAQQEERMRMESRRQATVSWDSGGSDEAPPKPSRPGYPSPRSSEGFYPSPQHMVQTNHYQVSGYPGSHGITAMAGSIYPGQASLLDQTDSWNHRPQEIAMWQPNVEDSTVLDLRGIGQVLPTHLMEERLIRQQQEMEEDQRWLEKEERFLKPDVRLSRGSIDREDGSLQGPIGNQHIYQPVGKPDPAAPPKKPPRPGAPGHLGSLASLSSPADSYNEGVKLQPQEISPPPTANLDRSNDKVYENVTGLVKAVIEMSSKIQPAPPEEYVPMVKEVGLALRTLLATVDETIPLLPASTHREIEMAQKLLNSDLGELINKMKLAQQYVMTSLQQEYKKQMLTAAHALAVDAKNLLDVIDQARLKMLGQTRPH

[4] = test system: Fibrinogen (Alexa647-labelled); assay: fibrinogen binders on compound microarrays, profiling panel, artefact control for SMM control-protein annotation, biochemical, small-molecule microarray, 635/667 nm fluorescence (AID 1131); details: fibrinogen-A647 binding fluorescence, higher = more signal;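 further: z-score merges 667 nm fluorescence with per-spot signal-to-noise over triplicate slides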
[5] = molecular target: Follistatin (Homo sapiens) (UniProt P19883); assay: follistatin binders on small-molecule microarrays, primary screen, biochemical, small-molecule microarray, 635/667 nm fluorescence (AID 1132); details: FST binding, 635 nm fluorescence, higher = more signal
Follistatin (Homo sapiens), sequence (P19883 whole entry, looked up): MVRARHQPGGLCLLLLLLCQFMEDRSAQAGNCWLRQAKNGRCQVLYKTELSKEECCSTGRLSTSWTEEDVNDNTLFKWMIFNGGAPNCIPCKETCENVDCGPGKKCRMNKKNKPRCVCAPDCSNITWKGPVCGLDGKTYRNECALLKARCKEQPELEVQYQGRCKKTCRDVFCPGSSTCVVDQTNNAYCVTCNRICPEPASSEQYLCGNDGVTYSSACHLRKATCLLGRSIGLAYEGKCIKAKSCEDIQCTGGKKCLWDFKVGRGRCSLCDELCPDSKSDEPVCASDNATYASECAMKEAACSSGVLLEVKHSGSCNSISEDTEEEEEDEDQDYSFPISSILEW

[6] = molecular target: Fibroblast growth factor 2 (Homo sapiens) (UniProt P09038); assay: FGF2 binders on small-molecule microarrays, primary screen, biochemical, small-molecule microarray, 635/667 nm fluorescence (AID 1133); details: small-molecule microarray binding, FGF2, fluorescence 635/667; higher = more signal
Fibroblast growth factor 2 (Homo sapiens), sequence (P09038 whole entry, looked up): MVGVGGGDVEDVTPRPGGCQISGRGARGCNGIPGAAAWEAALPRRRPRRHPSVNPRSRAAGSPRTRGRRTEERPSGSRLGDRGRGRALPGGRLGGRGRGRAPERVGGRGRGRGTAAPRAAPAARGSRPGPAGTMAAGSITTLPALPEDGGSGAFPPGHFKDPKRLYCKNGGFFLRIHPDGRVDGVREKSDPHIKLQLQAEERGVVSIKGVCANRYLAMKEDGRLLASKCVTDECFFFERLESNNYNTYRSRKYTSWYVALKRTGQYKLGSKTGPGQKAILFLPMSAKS

[7] = mitochondrial membrane potential change in A549 cells, profiling panel, cell-based, JC-1 fluorescence, basal, 24 h, 100 nL (AID 1138); details: higher = more signal;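 further: A549 lung adenocarcinoma cells under basal conditions with no added stimulus; test concentration not given here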
Lefty1 = Lefty1 binders on small-molecule microarrays, primary screen, biochemical, small-molecule microarray, 635/667 nm fluorescence (AID 1139); details: small-molecule microarray binding, fluorescence 635/667; higher = more signal
[8] = test system: wheat germ agglutinin (Triticum aestivum), Alexa647-labelled; assay: wheat germ agglutinin binders on compound microarrays, profiling panel, artefact control for SMM control-protein annotation, biochemical, small-molecule microarray, 635/667 nm fluorescence (AID 1140); details: WGA-A647 binding, 635 nm fluorescence, higher = more signal;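 further: score merges 667 nm feature emission with signal to noise over triplicate slides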
[9] = molecular target: Luciferin 4-monooxygenase (Photinus pyralis) (UniProt P08659); assay: firefly luciferase enzyme inhibitors, primary screen, biochemical, luminescence, purified enzyme, 2006 set (AID 1141); details: SteadyGlo luminescence, 30 min, higher = more signal, called active from +8 up or from −8 down;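 further: cell-free assay with purified firefly luciferase at 100 ng per well in PBS; test concentration not given here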
Luciferin 4-monooxygenase (Photinus pyralis), sequence (P08659 whole entry, looked up): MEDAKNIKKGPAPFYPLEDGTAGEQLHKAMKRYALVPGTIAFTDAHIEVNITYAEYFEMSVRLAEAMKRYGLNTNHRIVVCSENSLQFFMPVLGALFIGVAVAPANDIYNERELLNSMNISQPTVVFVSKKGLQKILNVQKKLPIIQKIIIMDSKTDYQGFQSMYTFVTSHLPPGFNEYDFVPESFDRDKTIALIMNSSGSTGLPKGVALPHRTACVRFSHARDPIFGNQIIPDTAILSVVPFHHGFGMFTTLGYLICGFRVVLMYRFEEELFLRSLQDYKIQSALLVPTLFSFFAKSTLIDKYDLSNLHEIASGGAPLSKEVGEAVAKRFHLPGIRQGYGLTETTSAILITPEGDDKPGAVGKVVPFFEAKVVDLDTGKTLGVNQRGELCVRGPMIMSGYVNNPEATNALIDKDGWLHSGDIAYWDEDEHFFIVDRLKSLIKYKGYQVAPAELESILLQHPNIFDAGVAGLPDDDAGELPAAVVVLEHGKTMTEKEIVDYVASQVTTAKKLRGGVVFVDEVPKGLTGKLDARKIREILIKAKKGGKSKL

[10] = test system: Wnt5a (protein binding on small-molecule microarray); assay: Wnt5a binders on small-molecule microarray, primary screen, biophysical, 635/667 nm fluorescence (AID 1142); details: 635 nm fluorescence, higher = more signal;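 further: fluorescence read at 667 nm with signal to noise per printed feature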
[11] = cell viability in Huh7 cells, primary screen, cytotoxicity control for HCV replication inhibitor project, CellTiter-Glo luminescence, basal, 48 h (AID 1143); details: Huh7 HCV replicon, higher = more signal, called active from +8 up or from −8 down;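 further: Huh7 hepatoma cells carrying a hepatitis C replication reporter with no stimulus; test concentration not given here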
[12] = P. aeruginosa biofilm formation inhibitors, primary screen, PAO1 strain, BacTiter-Glo luminescence, LB-PBS (AID 1144); details: 12 h, higher = more signal
[13] = CREB reporter modulators without forskolin, primary screen, cell-based, PC12, CRE-LacZ reporter, unstimulated (AID 1145); details: no forskolin, luminescence, 4.5 h, higher = more signal, called active from +8 up or from −8 down
[14] = CREB reporter modulators under forskolin, primary screen, cell-based, PC12, CRE-LacZ reporter, forskolin-stimulated (AID 1146); details: luminescence, 4.5 h, higher = more signal, called active from +8 up or from −8 down;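 further: PC12 cells with 6xCRE LacZ reporter stimulated by forskolin 10 µM; beta-galactosidase reporter signal reflecting CREB driven transcription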
[15] = molecular target: Streptavidin (Streptomyces avidinii) (UniProt P22629); assay: streptavidin binders on small-molecule microarray, primary screen, artefact control for SMM compound annotation, biophysical, 635/667 nm fluorescence (AID 1147); details: streptavidin binding, higher = more signal;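 further: signal reflects streptavidin binding to arrayed compounds as a control protein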
Streptavidin (Streptomyces avidinii), sequence (P22629 whole entry, looked up): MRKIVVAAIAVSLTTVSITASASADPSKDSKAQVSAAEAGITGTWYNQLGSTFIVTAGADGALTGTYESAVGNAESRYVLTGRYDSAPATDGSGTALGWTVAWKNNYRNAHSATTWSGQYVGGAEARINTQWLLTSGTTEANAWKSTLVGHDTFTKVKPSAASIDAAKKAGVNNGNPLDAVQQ

[16] = small-molecule binders of probe aInhba, primary screen, biochemical, small-molecule microarray, 635/667 nm fluorescence (AID 1148); details: higher = more signal;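 further: score merges 667nm spot fluorescence with signal-to-noise for antibody binding to printed compounds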
Torsin-1A (Homo sapiens) [17] = molecular target: Torsin-1A (Homo sapiens) (UniProt O14656); assay: torsin A binders from cell lysate, primary screen, small-molecule microarray, wild-type, 635/667 nm (AID 1149); details: COS7 hTOR1A-WT lysate, 635 nm fluorescence, higher = more signal
Torsin-1A (Homo sapiens), sequence (O14656 whole entry, looked up): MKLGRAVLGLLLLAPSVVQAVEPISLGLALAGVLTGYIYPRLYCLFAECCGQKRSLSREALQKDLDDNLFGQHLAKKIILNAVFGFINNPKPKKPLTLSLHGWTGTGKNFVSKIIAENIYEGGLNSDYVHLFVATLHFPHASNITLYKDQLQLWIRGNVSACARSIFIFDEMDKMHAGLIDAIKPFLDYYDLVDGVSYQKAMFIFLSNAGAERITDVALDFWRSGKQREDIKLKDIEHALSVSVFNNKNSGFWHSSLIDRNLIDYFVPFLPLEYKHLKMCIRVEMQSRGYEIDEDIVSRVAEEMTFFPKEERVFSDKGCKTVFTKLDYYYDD

Torsin-1A (Homo sapiens) [18] = molecular target: Torsin-1A (Homo sapiens) (UniProt O14656); assay: small-molecule binders of mutant TOR1A in lysate, primary screen, cell lysate, small-molecule microarray, COS7 lysate, 635/667 nm fluorescence (AID 1150); details: COS7 hTOR1A mutant lysate, 635 nm fluorescence, higher = more signal;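 further: score pools 667 nm emission and signal to noise measuring lysate protein binding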
[19] = test system: Sonic hedgehog protein (Shh); assay: small-molecule binders of Shh protein, primary screen, biochemical, small-molecule microarray, 635/667 nm fluorescence (AID 1151); details: small-molecule microarray binding, 635 nm fluorescence; higher = more signal;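 further: Shh protein binding to compounds spotted on small-molecule microarray slides; score combines spot fluorescence intensity with signal-to-noise across triplicate slides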

Row | Compound | composite z-score [1] | composite z-score [2] | composite z-score [3] | composite z-score [4] | composite z-score [5] | composite z-score [6] | z-score [7] | composite z-score (Lefty1) | composite z-score [8] | z-score [9] | composite z-score [10] | z-score [11] | z-score [12] | z-score [13] | z-score [14] | composite z-score [15] | composite z-score [16] | composite z-score (Torsin-1A (Homo sapiens) [17]) | composite z-score (Torsin-1A (Homo sapiens) [18]) | composite z-score [19]
1 | COC(=O)[C@@]1(Cc2ccc(OC)cc2)[C@H]2c3cc(C(=O)N4CCCC4)n(CCc4cc5ccccc5[nH]4)c3C[C@H]2CN1C(=O)c1ccccc1 | 2.2 | 1.25 | 0.832 | 0.98 | 1.18 | 0.754 | 1.3 | -0.246 | 1.05 | 1.91 (inactive) | 0.409 | -1.84 (inactive) | 0.497 (inactive) | -0.189 (inactive) | 0.375 (inactive) | 1.58 | 0.352 | 0.368 | 1.38 | -0.309
2 | COc1cc2c(cc1OC)CN(C(=O)[C@H]1[C@@H]3C(=O)O[C@@H](c4ccccc4)[C@@H](c4ccccc4)N3[C@@H](c3ccc(OCCO)cc3)[C@]13C(=O)Nc1ccc(C#CCCO)cc13)CC2 | 1.43 | 1.22 | 0.541 | 0.939 | 1.35 | 0.742 | -0.96 | 1.14 | 1.01 | 0.268 (inactive) | 0.455 | 0.0229 (inactive) | -0.0983 (inactive) | -0.61 (inactive) | -0.48 (inactive) | 1.31 | 0.659 | 0.272 | 0.764 | 1.62
3 | CC[C@H]1C2=C3C(CC[C@H]4C(OCc5ccc(F)cc5C(F)(F)F)OC[C@](C)([C@@H]34)N(C(=O)OC(C)(C)C)C2)C2COC(=O)OCC21 (stereo not given in full) | 0.0812 | 1.17 | 1.55 | 0.979 | 0.432 | -1.39 | 1.86 | -0.233 | 0.688 | -0.198 (inactive) | 0.0641 | -2.57 (inactive) | 0.265 (inactive) | 0.576 (inactive) | 0.204 (inactive) | 1.44 | 0.0003 | 0.246 | 0.666 | 0.0392
4 | CCCC[C@@H]1C[C@H]1[C@@H](NC(=O)c1ccccc1)c1ccc(Cl)cc1 | -0.0782 | -1.52 | 0.528 | -2.07 | -2.37 | -1.9 | 1.66 | -2.22 | -1.6 | 0.923 (inactive) | -0.546 | -2.6 (inactive) | 0.173 (inactive) | 0.197 (inactive) | 0.699 (inactive) | -1.33 | -0.322 | 4.37 | -0.539 | -1.34
5 | CCOC(=O)C1=CC[C@@H](c2ccccc2C(F)(F)F)N(S(=O)(=O)c2ccc(C)cc2)C1 | 1.62 | 1.18 | 0.406 | 0.836 | 0.877 | 0.633 | 1.9 | -0.356 | 0.989 | 0.515 (inactive) | 0.658 | -5.24 (inactive) | -0.0874 (inactive) | 0.238 (inactive) | -0.596 (inactive) | 0.867 | 0.693 | -0.117 | 2.07 | 0.0555
6 | O=C1O[C@H](c2ccccc2)[C@H](c2ccccc2)N2[C@H]1[C@@H](C(=O)O)[C@]1(C(=O)Nc3ccccc31)[C@H]2c1ccc(O)cc1 | -0.585 | -0.0964 | 0.133 | -1.31 | 0.0111 | 0.152 | 0.226 | -0.634 | -0.55 | 0.002 (inactive) | 0.251 | 0.0915 (inactive) | -0.0265 (inactive) | -0.0566 (inactive) | -0.763 (inactive) | -0.516 | -0.0418 | 0.109 | 1.45 | -0.429
7 | CCCc1cccc(=O)o1 | 0.439 | 0.799 | 0.106 | 0.915 | 0.793 | 0.223 | 0.352 | 0.614 | 0.782 | 2.08 (inactive) | 0.0303 | -1.62 (inactive) | -0.848 (inactive) | -0.574 (inactive) | 0.646 (inactive) | 0.216 | -0.128 | 1.08 | 0.5 | 0.542
8 | COc1ccc([Si](C)(C)[C@@H]2[C@@H](CC(=O)N3CCC[C@H]3CO)O[C@]3(C(=O)N(Cc4ccc(N5C(=O)c6cccc7cccc5c67)cc4)c4ccccc43)[C@H]2C)cc1 | 1.96 | 1.2 | 0.566 | 0.759 | 1.1 | 1.54 | -0.438 | 1.2 | 0.719 | 0.508 (inactive) | 0.761 | -4.78 (inactive) | -0.489 (inactive) | 0.995 (inactive) | -0.0202 (inactive) | 0.0541 | 0.0184 | 0.344 | 0.72 | 2.06
9 | C=CC[C@H](OC(=O)Nc1ccc(OC)cc1)c1ccc(O)c2ccccc12 | 1.15 | 1.16 | 0.531 | 0.305 | 1.3 | 1.64 | -1.43 | 0.907 | 0.616 | -6.26 (inactive) | 0.49 | -4.26 (inactive) | -1.4 (inactive) | 0.935 (inactive) | 5.57 (inactive) | 0.855 | 0.0275 | 0.51 | 0.696 | 1.66
10 | COCC(=C=CC[C@H](O)c1ccc(OCCO)cc1)C[C@H](O)COCc1ccccc1 | 1.35 | 0.887 | 0.453 | 0.31 | 1.21 | 0.372 | 0.743 | 0.722 | 0.624 | -0.627 (inactive) | 0.122 | -1.66 (inactive) | -0.54 (inactive) | 0.611 (inactive) | -0.724 (inactive) | 0.249 | -0.0736 | 0.908 | 0.719 | 1.55
